This note sets out measurements from PubChem BioAssay (EPA / NIEHS).

SMILES strings stand for the structures. Results filed as inconclusive are left out. Active and inactive are the calls of the source. How the source made its calls, unless noted: active means hit-call score of the fitted dose curve at least 0.9, where 1 is the maximum; inactive means score below 0.9.

Assay [1] in a line: CCTE_Harrill_HTTr_Viability_MCF7: CCTE's 6-hour Cell Viability Assessment for the High-Throughput Transcriptomics (HTTr) Platform, in MCF-7 cells cultured in DMEM + 10% fetal bovine serum, Harrill Lab (AID 2284010). The method in brief:
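Propidium iodide exclusion, imaged by high-content analysis, gauged viability after a six-hour exposure across eight concentrations. Cells were MCF-7 grown in DMEM with 10% fetal bovine serum; fits run in both directions against DMSO.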

Assay [2] in a line: CCTE_Shafer_MEA_dev_firing_rate_mean: CCTE's Neural Network Formation Assay for Mean Firing Rate, Shafer Lab (AID 2284031).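 On AC50: curve fitted for loss of firing so AC50 reflects decreased mean firing rate.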 Put shortly:
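Spike frequency (spikes/recording length, averaged over active electrodes) was recorded on days 5, 7, 9 and 12 and collapsed to AUC; rat cortical cultures received compound continuously over 12 days of network development.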

Assay [3] is described as follows: CCTE_Shafer_MEA_dev_per_burst_spike_percent: CCTE's Neural Network Formation Assay for Percent of Spikes in a Burst, Shafer Lab (AID 2284032).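 On AC50: fitted as a decrease in burst spike percentage below DMSO baseline.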 The method in brief: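 Value is trapezoidal AUC over recordings on days 5, 7, 9 and 12 of the well-mean fraction of spikes falling in single-electrode bursts; rat cortical cultures exposed continuously from plating, treatment renewed DIV 5 and 9, fitted downward against DMSO.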

A short description of assay [4]: CCTE_Shafer_MEA_dev_active_electrodes_number: CCTE's Neural Network Formation Assay for Number of Active Electrodes, Shafer Lab (AID 2284040; active means hit-call score of the fitted dose curve at least 0.9, where 1 is the maximum;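 on AC50: potency for loss of active electrodes versus DMSO so lower counts are hits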). The method in brief: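 Counts electrodes per well firing at least 5 spikes/min, recorded on days 5, 7, 9 and 12 in rat cortical cultures dosed continuously from plating (treatment refreshed DIV 5, 9). Value is the area under the curve over recordings, fitted downward relative to DMSO.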

Assay [5] is described as follows: CCTE_Shafer_MEA_dev_burst_rate: CCTE's Neural Network Formation Assay for Burst Rate, Shafer Lab (AID 2284042).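 On AC50: potency for loss of burst rate below DMSO control.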 The method in brief:
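Primary rat cortical neurons on PEI-coated 48-well MEA plates (laminin added with cells at plating) (16 electrodes/well), exposed from plating to day 12, dosing renewed at DIV 5 and 9. Burst rate averaged over active electrodes, recorded DIV 5, 7, 9, 12, summarized as AUC; loss versus DMSO.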

A short description of assay [6]: CCTE_Shafer_MEA_dev_bursting_electrodes_number: CCTE's Neural Network Formation Assay for Number of Bursting Electrodes, Shafer Lab (AID 2284043; active means hit-call score of the fitted dose curve at least 0.9, where 1 is the maximum;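 on AC50: potency is for loss of bursting electrodes relative to DMSO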). Put shortly:
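Counted: electrodes with burst rate ≥1 per 2 min in each well. Cells: primary rat cortex, 1.5 x 10^5/well, on 16-electrode MEA wells. Exposure: DIV 0–12, compound renewed DIV 5 and 9. Recording days 5, 7, 9, 12; AUC vs DMSO baseline.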

Assay [7] in a line: CCTE_Shafer_MEA_dev_per_burst_interspike_interval: CCTE's Neural Network Formation Assay for Burst Interspike Interval, Shafer Lab (AID 2284044).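 On AC50: potency for a decrease of within-burst interspike interval below DMSO level.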 Put shortly:
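Rat cortical primary cultures, 16 electrodes/well; compound from plating, renewed with full media change DIV 5 and 9. Spikes via adaptive detector; per-burst ISI well-mean over active bursting electrodes; AUC of DIV 5/7/9/12 recordings; loss-direction fit vs DMSO.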

Assay [8] in a line: CCTE_Shafer_MEA_dev_burst_duration_mean: CCTE's Neural Network Formation Assay for Mean Burst Duration, Shafer Lab (AID 2284045).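 On AC50: curve fitted for loss meaning shorter burst duration than DMSO.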 Put shortly: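 Network-formation assay in primary rat cortical neurons; treatment spans twelve days of development. Mean burst duration per well is integrated by trapezoidal AUC and fitted in the loss-of-signal direction against DMSO baseline.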
Assay [9] in a line: CCTE_Shafer_MEA_dev_interburst_interval_mean: CCTE's Neural Network Formation Assay for Mean Interburst Interval, Shafer Lab (AID 2284046).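 Further: well-mean interburst interval of bursting electrodes as AUC over four recording days; curve fitted for decrease in interburst interval relative to DMSO.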 The method in brief: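 Recordings on days 5, 7, 9 and 12 give well-mean interburst interval across actively bursting electrodes, summarized as area under the curve. Cultures: rat cortical neurons, continuous exposure from day 0, compound renewed at feeds; decrease analyzed versus DMSO.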

Assay [10] can be described thus: CCTE_Shafer_MEA_dev_inter_network_spike_interval_mean: CCTE's Neural Network Formation Assay for Mean Inter-network Spike Interval, Shafer Lab (AID 2284047).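 On AC50: potency for a decrease in mean inter-network spike interval below DMSO.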 The method in brief: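 Primary rat cortical neurons on 16-electrode MEA wells, exposed from plating day 0 through DIV 12, compound renewed at DIV 5 and 9 media changes. Mean interval between network-spike peaks recorded DIV 5, 7, 9, 12; collapsed as trapezoidal AUC, fitted downward versus DMSO.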

A short description of assay [11]: CCTE_Shafer_MEA_dev_network_spike_number: CCTE's Neural Network Formation Assay for Number of Network Spikes, Shafer Lab (AID 2284048).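 Further: synchronized bursts across electrodes counted on days 5 7 9 12 and integrated as AUC.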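 On AC50: fit as a loss of signal meaning fewer network spikes than DMSO.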 Put shortly: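 Extracellular recordings from 16-electrode wells track network formation in rat cortical cultures under continuous treatment from plating. The endpoint is network spike number, expressed as AUC across DIV 5–12 relative to DMSO vehicle.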

The nature of assay [12]: CCTE_Shafer_MEA_dev_network_spike_peak: CCTE's Neural Network Formation Assay for Mean Number of Electrodes in Network Spike, Shafer Lab (AID 2284049).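 On AC50: fitted for loss of signal meaning fewer electrodes in network spikes than DMSO.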 Put shortly: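 Continuous 12-day exposure of rat cortical cultures, starting at plating, on MEA plates. Endpoint: electrodes participating in network-spike peaks, AUC across DIV 5–12, DMSO as negative control.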
Assay [13] can be described thus: CCTE_Shafer_MEA_dev_spike_duration_mean: CCTE's Neural Network Formation Assay for Mean Spike Duration, Shafer Lab (AID 2284051).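 On AC50: potency for a decrease in mean network spike duration versus DMSO.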 The method in brief: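 Primary rat cortical neurons on 16-electrode MEA wells (PEI-coated, laminin in plating drop), exposed from plating through DIV 12 with compound renewed at DIV 5 and 9. Mean network-spike duration recorded DIV 5, 7, 9, 12; trapezoidal AUC across days, DMSO baseline.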

A short description of assay [14]: CCTE_Shafer_MEA_dev_network_spike_duration_std: CCTE's Neural Network Formation Assay for Standard Deviation of Network Spike Duration, Shafer Lab (AID 2284052).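 Further: area under curve of spike duration SD across recording days 5 to 12; hits are decreases in network spike duration SD versus DMSO vehicle.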 Put shortly: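 Primary rat cortical neurons on PEI-coated 16-electrode MEA wells, exposed from plating day 0 through day 12 with compound renewed at DIV 5 and 9. Network spike duration SD recorded on days 5, 7, 9, 12, collapsed as trapezoidal AUC; loss-of-signal fit versus DMSO.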

Assay [15] is described as follows: CCTE_Shafer_MEA_dev_per_network_spike_spike_number_mean: CCTE's Neural Network Formation Assay for Mean Number of Spikes in a Network Spike, Shafer Lab (AID 2284053). Put shortly:
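Primary rat cortical neurons on 48-well, 16-electrode MEA plates were exposed from plating to DIV 12, with dosing renewed on DIV 5 and 9. Spikes per network spike (0.05 s peak window) were recorded on DIV 5, 7, 9 and 12 and collapsed as trapezoidal AUC versus DMSO.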

Assay [16] is described as follows: CCTE_Shafer_MEA_dev_per_network_spike_spike_percent: CCTE's Neural Network Formation Assay for Percent of Spikes in a Network Spike, Shafer Lab (AID 2284054). Put shortly:
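Developing networks of rat cortical neurons are dosed at day 0 and recorded extracellularly four times up to day 12. The endpoint is the area under the curve of percent spikes in network spikes, fitted in the negative direction relative to DMSO.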

Assay [17] is described as follows: CCTE_Shafer_MEA_dev_LDH: CCTE's Lactate Dehydrogenase Assay for Cytotoxicity in the Neural Network Formation Assay, Shafer Lab (AID 2284068; active means hit-call score of the fitted dose curve at least 0.9, where 1 is the maximum;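 further: exposure for twelve days from plating with re-dosing on DIV 5 and 9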). The method in brief: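 Primary rat cortical neurons were plated on PEI/laminin MEA plates and exposed from day 0 for twelve days, with compound renewed at DIV 5 and 9. Cytotoxicity was determined by spectrophotometric LDH assay relative to DMSO.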

The nature of assay [18]: CCTE_Shafer_MEA_dev_mutual_information_norm: CCTE's Neural Network Formation Assay for Mutual Information Normalization, Shafer Lab (AID 2284091).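 On AC50: mutual information between electrodes summarised as area under curve across four recording days; potency is for a decrease in mutual information relative to DMSO.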 Put shortly: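 Exposure of primary rat cortical neurons began at plating and ran to DIV 12, with full media and treatment renewal after DIV 5 and 9 recordings. Mutual information AUC (DIV 5–12) was analysed for loss versus DMSO.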

Assay [19] can be described thus: CCTE_Shafer_MEA_dev_correlation_coefficient_mean: CCTE's Neural Network Formation Assay for Mean Correlation Coefficient, Shafer Lab (AID 2284093).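 On AC50: well mean pairwise spike train correlation integrated as AUC over recording days 5 to 12; potency fitted for loss of correlation relative to DMSO vehicle wells.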 Put shortly: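 Spontaneous activity recorded on days 5, 7, 9 and 12 post-plating; pairwise spike correlations are averaged across active electrodes and collapsed to an area-under-curve. Rat cortical cultures are dosed from plating through 12 days, with compound renewed at media changes.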

In the case of `ClC=C(Cl)CCl`, the result in assay [1] was inactive.
In the case of `C[n+]1ccc(-c2ccccc2)cc1`, the result in assay [2], in assay [3], in [5], in assay [7], in [8] and in assay [9] was inactive. Further, the call in assay [10], in [11], in assay [13], in [14], in assay [15] and in assay [16] was inactive. In addition, in assay [18], the compound was classed as inactive. Further, the half-maximal activity concentration (AC50) (as a rule, the concentration at which the activity in the assay is half-maximal) was 4330 nM (active) in [4]; 4700 nM (active) in assay [6]; 6520 nM (active) in [12]; 4700 nM (active) in [17]; 8700 nM (active) in assay [19].
As for `O=C(O)CNCP(=O)(O)O`, the result in assay [2], in assay [3], in assay [4], in assay [5], in assay [6] and in [7] was inactive. Further, the compound was classed as inactive in [8], in assay [9], in assay [10], in assay [11], in assay [12] and in assay [13]. In addition, the compound was classed as inactive in [14], in assay [15], in assay [16], in assay [17], in assay [18] and in assay [19].
In the case of `O.O.O.O.O.[Cd+2].[Cd+2].[Cl-].[Cl-].[Cl-].[Cl-]`, the half-maximal activity concentration (AC50) is 227 nM (active) in assay [2]; 316 nM (active) in [3]; 362 nM (active) in [4]; 188 nM (active) in assay [5]; 300 nM (active) in [6]; 812 nM (active) in assay [7]. Moreover, the AC50 was 375 nM (active) in assay [8]; 863 nM (active) in assay [9]; 38.4 nM (active) in assay [10]; 117 nM (active) in assay [11]; 372 nM (active) in assay [12]; 295 nM (active) in assay [13]. Further, the AC50 in [14] is 181 nM (active); in assay [15], 226 nM (active); in [16], 228 nM (active); in assay [17] it was 499 nM (active); in [18], 135 nM (active); in assay [19], 246 nM (active).
For the compound `COCCOC(C)=O`, the outcome in assay [1] was inactive.
In the case of `[CH3][Sn]([CH3])[CH3]`, the AC50 is 571 nM (active) in assay [2]; 1620 nM (active) in assay [3]; 212 nM (active) in [4]; 559 nM (active) in assay [5]; 245 nM (active) in assay [6]; 2330 nM (active) in [7]. Further, the AC50 is 992 nM (active) in [8]; 2360 nM (active) in assay [9]; 94.4 nM (active) in assay [11]; 224 nM (active) in assay [12]; 151 nM (active) in assay [13]; 77.3 nM (active) in [14]. Besides, the AC50 was 222 nM (active) in assay [15]; 221 nM (active) in [16]; 174 nM (active) in assay [17]; 221 nM (active) in assay [18]; 222 nM (active) in assay [19]. The compound was classed as inactive in assay [10].
Turning to `[Cl-].[Cl-].[Cl-].[Gd+3]`, the outcome in assay [1] was inactive.
On to `Cn1nc(C(F)(F)F)c(CS(=O)(=O)C2=NOC(C)(C)C2)c1OC(F)F`, for which the AC50 in assay [2] was 91600 nM (active); in assay [3], 80900 nM (active); in assay [4], 73600 nM (active); in assay [6], 87500 nM (active); in [7], 26300 nM (active); in assay [12], 50000 nM (active). The AC50 in [13] was 31200 nM (active); in assay [15] it was 50000 nM (active); in [17] it was 80600 nM (active); in [19], 32700 nM (active). Besides, the outcome in assay [5], in [8], in assay [9], in assay [10], in assay [11] and in assay [14] was inactive. Also, the compound was called inactive in assay [16] and in [18].
As to `Cc1cc(N)ccc1N`, the result in assay [1] was inactive.
Regarding `CCOP(=O)(OCC)SCSCC`, the outcome in [2], in [3], in assay [4], in assay [5], in [6] and in [7] was inactive. The outcome in assay [8], in assay [9], in [10], in [11], in assay [13] and in [14] was inactive. Also, the compound was called inactive in assay [15], in assay [17], in assay [18] and in [19]. Also, the AC50 in assay [12] is 49800 nM (active); in assay [16], 90900 nM (active).
With `CC1(C)[C@@H](C=C(Cl)Cl)[C@@H]1C(=O)O[C@@H](C#N)c1ccc(F)c(Oc2ccccc2)c1`, the AC50 in assay [2] is 5760 nM (active); in [3] it was 15000 nM (active); in [4], 10200 nM (active); in [6] it was 15000 nM (active); in [12], 11800 nM (active); in assay [13], 6210 nM (active). Besides, the AC50 was 5820 nM (active) in [15], 15000 nM (active) in assay [16], 2390 nM (active) in assay [18] and 5160 nM (active) in [19]. Further, the result in [5], in assay [7], in [8], in assay [9], in assay [10] and in assay [11] was inactive. In addition, the result in [14] and in assay [17] was inactive.
Turning to `CCCCOC(=O)N(C)SN(C)C(=O)Oc1cccc2c1OC(C)(C)C2`, in assay [1], the outcome was inactive.
Regarding `CCOP(=O)(O)OCC`, the result in [1] was inactive.
